Laboratory results from PubChem BioAssay AID2314 (National Center for Advancing Translational Sciences (NCATS), 2010).
In all, about 300,000 compounds went through this assay and about 37,000 (12%) were called active. This excerpt belongs to a sample that is enriched for actives. Values without a mark were called inactive. No stated cut-off is given here; in the data, active means max response mostly above about 13% (no sharp cut-off); inactive means mostly below about 14%.

Test: Cycloheximide Counterscreen for Small Molecule Inhibitors of Shiga Toxin; further: read at 38.3 µM for the half of the compounds with a filed dose; 0% is about no effect
Conditions: cell reporter, cycloheximide protein synthesis inhibition counterscreen; active compounds read high

Row | Compound | max response
1 | COc1ccc(-c2noc(CSc3ccc(C)cc3)n2)cc1 | 10.3%
2 | COc1ccc(C(CNC(=O)c2cc3c(s2)CCCC3)N2CCOCC2)cc1 (configuration not stated) | 5.2%
3 | CN1CCN(S(=O)(=O)c2ccc(NC(=S)NC(=O)C3CC3)cc2)CC1 | 1.23%
4 | Cc1ccc(SCCN2C(=O)NC(C)(C)C2=O)cc1 | -0.406%
5 | O=C(Oc1ccc(F)cc1)N1CCOCC1 | -1.5%
6 | COc1ccccc1-c1nnc(NC(=O)c2ccc3ncsc3c2)o1 | 66.2% (active)
7 | COc1ccccc1Oc1ccc(N/C=C2/CCCC2=O)cc1 | 15.4% (active)
8 | CCOC(=O)c1c(C)n(C)c2ccc(OC)c(NS(=O)(=O)CC)c12 | 3.73%
9 | OC1CCCN(c2ncnc3c2nnn3Cc2c(F)cccc2Cl)C1 (configuration not stated) | 7.82%
10 | CCc1ccc(C2N3CC4([N+](=O)[O-])CN2CC([N+](=O)[O-])(C3)C4(C)C)cc1 (configuration not stated) | -2.16%
11 | CC(C)CN(Cc1c(O)ccc2c(=O)c(-c3ccccc3)coc12)CC(C)C | 8.57%
12 | COC(=O)c1ccc2ccccc2c1OC1OC(CO)C(O)C(O)C1NC(C)=O (configuration not stated) | 0.801%
13 | Cc1ccc(/C=N/NC(=O)CSc2ccccn2)o1 | 17.1%
14 | O=C(Nc1ccc(Br)cn1)c1ccc([N+](=O)[O-])o1 | 48.9% (active)
15 | CCN(CC)CCN1C(=O)C(=O)/C(=C(/O)c2cnn(-c3ccccc3)c2C)C1c1cccs1 (configuration not stated) | 49.4% (active)
16 | CC(NC(=O)c1ccco1)C(=O)Nc1nc(-c2ccccn2)cs1 (configuration not stated) | -2.97%
17 | O=C1c2ccccc2-c2ncnc3c(N4CCOCC4)cc(N4CCOCC4)c1c23 | -4.86%
18 | COc1ccc(C(=O)ON=C2c3ccccc3-c3ccccc32)cc1OC | -2.66%
19 | CS(=O)(=O)N(CC(=O)Nc1ccc(F)cc1F)c1cccc([N+](=O)[O-])c1 | 1.91%
20 | O=C(O)c1ccc(NC(=O)c2cn(-c3ccccc3)nc2-c2ccc(Cl)cc2)cc1 | 10.4%
21 | NS(=O)(=O)c1ccc(CCNC(=O)c2ccc(Cl)cc2[N+](=O)[O-])cc1 | -2.71%
22 | Cc1ccc(CNC(=O)C2CCN(S(=O)(=O)c3ccc4nc5c(c(C(=O)O)c4c3)CC(C)CC5)CC2)cc1 (configuration not stated) | -2.65%
23 | COc1ccc(CN2CC(C(=O)NC3CCCCC3)CC2=O)cc1 (configuration not stated) | -2%
24 | CCOC(=O)/C=C/C(=O)OCC(=O)NC(c1ccccc1)c1ccccc1 | 19.8% (active)

Row | Compound | max response
25 | Cc1cc(C)c2c(-c3ccc(F)cc3)c(C#N)c(=O)n(C)c2n1 | -4.22%
26 | Cc1ccc(NC(=O)CN(C)C(=O)c2ccc(Br)o2)cc1 | -4.89%
27 | Cc1ccc(NC(=O)CN(C)Cc2ccc(F)cc2)c([N+](=O)[O-])c1 | 12.6% (active)
28 | COc1cccc(C(=O)Nc2nnc(S(=O)(=O)N(C)c3ccccc3)s2)c1 | -2.81%
29 | COc1ccc(CN(C)C(=O)c2cc(-c3ccc(C)cc3C)nc3ccccc23)c(OC)c1OC | 9.76% (active)
30 | CN(c1ccccc1)S(=O)(=O)c1ccc(NC(=O)COc2ccccc2)cc1 | -1.66%
31 | CCNS(=O)(=O)c1ccc(NC(=O)c2cncc(Br)c2)cc1 | -2.2%
32 | CS(=O)(=O)N1CCCC(C(=O)Nc2ccccc2C(F)(F)F)C1 (configuration not stated) | 0.965%
33 | COc1cccc(-c2cccc(NC(=O)C3CCN(C4CCC4)CC3)c2)c1 | -2.09%
34 | Cc1ccc(OCC(=O)NC(C)c2ccccc2)cc1C (configuration not stated) | -1.54%
35 | O=C(Nc1ccccc1-c1nc2ccccc2[nH]c1=O)c1cccs1 | 0.926%
36 | Cc1ccc(CNC(=O)Cc2cn(C)c3ccccc23)cc1 | 11.6%
37 | COc1cccc(/C=N/Nc2ncc(C(F)(F)F)cc2Cl)c1O | 12.5%
38 | N=C1C(c2nc3ccccc3s2)=C(O)CN1NC(=O)c1ccc([N+](=O)[O-])cc1 | 38.2% (active)
39 | CC(C)c1cc(C(=O)O)n[nH]1 | 10.8%
40 | COC(=O)c1sccc1NC(=O)CCC1CCCC1 | 11%
41 | Cc1cnc(CN(C)C(=O)C2CCC(=O)N(CCc3cccc(F)c3)C2)[nH]1 (configuration not stated) | -1.18%
42 | CSCCC(NS(=O)(=O)c1ccc(C)cc1)C(=O)NCCc1c[nH]c2ccccc12 (configuration not stated) | -3.49%
43 | CC(=O)C1=C(O)C(=O)N(c2ccc(Br)cc2)C1c1ccc([N+](=O)[O-])cc1 (configuration not stated) | -1.92%
44 | Cc1ccc2c(c1)N(C(=O)CCC(=O)NCc1cccnc1)CCO2 | -2.33%
45 | O=S(=O)(c1ccc(Cl)cc1)c1nc(-c2ccco2)oc1N1CCCCC1 | 3.16%
46 | CC(=O)Nc1cccc(/C(C)=N/NC(=O)c2ccccc2Cl)c1 | 8.8%
47 | CCCCn1c(O)c(C(CC)=NCc2ccco2)c(=O)[nH]c1=O | -4.03%
